Results reported in PubChem BioAssay (EPA / NIEHS).
Records with an inconclusive call do not appear. A structure can be active in one record and inactive in another. Active and inactive are the calls of the source. Rule for the calls, unless noted: active = hit-call score of the fitted dose curve at least 0.9, where 1 is the maximum; inconclusive = response in the unintended direction; inactive = score below 0.9.

Assays:
[1] = VALA_TUBHUV_Antagonist_CellCount: Viability Assessment in the VALA Sciences human Umbilical Vein Endothelial Tubule Formation (TUBHUV) Antagonism Assay (AID 2284310)
Procedure, shortened: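 Read-out is imaged cell count after nuclear and CD31 staining, fitted against 0.1% DMSO vehicle. Compounds were added for 3 days, in 10 ng/ml VEGF assay medium, to HUVEC–HDF co-cultures pre-grown 3 days.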

[2] = VALA_MIGHUV2_WoundArea: VALA Sciences human Umbilical Vein Endothelial Cell Migration (MIGHUV) Assay, Area of Scratch Wound after Recovery (AID 2284316)
Procedure, shortened: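 Wound-area endpoint read by fluorescence imaging of Hoechst-stained nuclei after a 24 h recovery period following scratch of HUVEC monolayers (9000 cells/well). Chemicals dosed within 30 min post-scratch, triplicate 6-point series, 0.1% DMSO vehicle; Cytochalasin D positive control.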

[3] = VALA_MIGHUV1_ScratchOnly_CellCount: Viability Assessment in the VALA Sciences human Umbilical Vein Endothelial Cell Migration (MIGHUV) Assay, Scratch Wound Inhibited Recovery (AID 2284327)
Procedure, shortened: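 Hoechst-stained nuclei in the scratch wound were counted by high-content imaging after a 24 h recovery period. Scratched HUVEC monolayers received 6-point concentration series, triplicate, in 0.1% DMSO, fit against DMSO.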

[4] = VALA_MIGHUV1_ScratchOnly_WoundArea: VALA Sciences human Umbilical Vein Endothelial Cell Migration (MIGHUV) Assay, Area of Scratch Wound Inhibited Recovery (AID 2284336)
Procedure, shortened: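 Wound area remaining after 24 h recovery imaged by Hoechst nuclear fluorescence in scratched HUVEC cultures, chemicals added within 30 min of scratching across a 6-point series. Gain of signal fitted against 0.1% DMSO; cytochalasin D positive control.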

[5] = VALA_TUBIPS_Agonist_CellCount: Viability Assessment in the VALA Sciences human iPS-derived Endothelial Tubule Formation (TUBIPS) Agonism Assay (AID 2284338)
[6] = IUF_NPC2-5_cell_number_120hr: Cell Number Assessment at 120 hours in the Leibniz Research Institute for Environmental Medicine (IUF) Neural Progenitor Cell Migration and Differentiation Assay (NPC2-5) (AID 2284308; active = hit-call score of the fitted dose curve at least 0.9, where 1 is the maximum; inactive = score below 0.9;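 note: count of Hoechst-stained nuclei in migration zone around plated human neural progenitor spheres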)
Procedure, shortened: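 hNPC spheres, one per well, PDL/laminin, N2 medium, 37C, 5% CO2. Dosing day 0 → half-medium change with fresh compound day 3 → fix 120 h. Readout: Hoechst+ nuclei count, migration area; 7 concentrations plus solvent control.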

[7] = IUF_NPC2-5_viability_120hr: Viability Assessment at 120 hours in the Leibniz Research Institute for Environmental Medicine (IUF) Neural Progenitor Cell Migration and Differentiation Assay (NPC2-5) (AID 2284312; active = hit-call score of the fitted dose curve at least 0.9, where 1 is the maximum; inactive = score below 0.9)
Procedure, shortened: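 Human fetal (GW 16-19) neural progenitor spheres of 0.3 mm were plated on poly-D-lysine/laminin in N2 differentiation medium and exposed from day 0 for 120 h, with half-medium refresh at day 3. Viability was read as alamar blue resazurin-to-resorufin fluorescence against DMSO.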

[8] = CCTE_Mundy_HCI_iCellGluta_NOG_NeuriteLength: CCTE's Neurite Outgrowth Assay in iCellGluta cells for Neurite Length, Mundy Lab (AID 2284318)
Procedure, shortened: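 Automated high-content imaging of betaIII-tubulin (Alexa Fluor-488) and Hoechst-stained cells gave neurite length, normalized to the DMSO baseline.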

[9] = CCTE_Mundy_HCI_iCellGluta_NOG_NeuronCount: CCTE's Neurite Outgrowth Assay in iCellGluta cells for Neuron Count, Mundy Lab (AID 2284340);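 note: cells fixed about 48 h after compound addition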
Procedure, shortened: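 Neuron count read by automated high-content imaging of Hoechst 33342 and betaIII-tubulin/Alexa Fluor-488 labelling in human iPSC glutamatergic neurons. Activity fitted relative to DMSO.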

[10] = CCTE_Mundy_HCI_iCellGluta_NOG_NeuriteCount: CCTE's Neurite Outgrowth Assay in iCellGluta cells for Neurite Count, Mundy Lab (AID 2284342);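 note: chemical exposure about 48 hours starting 2 hours after plating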
[11] = IUF_NPC1_cytotoxicity_72hr: Cytotoxicity Assessment at 72 hours in the Leibniz Research Institute for Environmental Medicine (IUF) Neural Progenitor Cell Proliferation Assay (NPC1) (AID 2284332);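 note: rising LDH signal means more cytotoxicity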
Procedure, shortened: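 LDH in supernatant, resazurin→resorufin fluorescence (RFU), 72 h exposure, no re-dosing. Cells: primary hNPC spheres, one per well, EGF+FGF medium, 37C/5% CO2, pH 7.2-7.6. Fit: positive direction vs baseline and dynamic range.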

SERPINA7 (gene 6906) = experiment: CCTE_GLTED_hTBG: CCTE's human Thyroxine-binding Globulin (TBG) Inhibition Assay, Great Lakes Toxicology and Ecology Division (GLTED) Lab (AID 2284343);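 note: active chemicals lower fluorescence versus DMSO baseline by displacing probe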
Procedure, shortened: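 Fluorescence (ex 380/em 475) reports ANSA displaced from human TBG after a 2 h incubation with test chemical, without cells. Loss of signal indicates displacement, with DMSO serving as baseline.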

IYD (gene 389434) = experiment: CCTE_GLTED_hIYD: CCTE's human Iodotyrosine Deiodinase (xIYD) Inhibition Assay, Great Lakes Toxicology and Ecology Division (GLTED) Lab (AID 2284317);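 note: cell-free human IYD enzyme made in baculovirus insect cells; iodide freed from monoiodotyrosine measured by cerium arsenite color change at 420 nm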
Procedure, shortened: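 Cell-free; baculovirus/insect-cell hIYD + MIT substrate + chemical, 3 h. Dowex column cleanup, then Ce4+/As3+ Sandell-Kolthoff read at A420 nm. Triplicate plates; normalized to 3-nitro-L-tyrosine (positive) and DMSO/NaOH (solvent).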

[12] = TAMU_PeakParms_SingleDonor1434_Asystole: Texas A&M University (TAMU) 1.5-hr Human Induced Pluripotent Stem Cell (iPSC)-derived Cardiomyocytes Calcium (Ca+2) Flux Assay for Cardiotoxicity: Asystole (quiescence of beating) (AID 2284328)
Procedure, shortened: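 Human iPSC-derived cardiomyocytes (donor 1434) were exposed to 0.2, 1, 10 and 100 uM compound in 0.5% DMSO for 90 min at 37C. Ca2+-dye fluorescence gave average peak frequency; POD is EC95, a 95% beat-rate drop versus DMSO.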

[13] = CCTE_Deisenroth_5AR_NBTE_donor: CCTE's 5alpha-reductase NanoBRET Target Engagement Assay […], Deisenroth Lab (AID 2284319; active = hit-call score of the fitted dose curve at least 0.9, where 1 is the maximum; inactive = score below 0.9); details: actives raise or lower the signal
Procedure, shortened: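 SRD5A2-NanoLuc, HEK293T, 20 h expression. Chemical 10 nM - 29.9 uM, 8 conc, duplicate; 3 h preincubation + 2 h testosterone tracer. Nano-Glo substrate plus extracellular NanoLuc inhibitor; donor lum 460 nm. DMSO baseline, bidirectional fit.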

[14] = CCTE_Deisenroth_5AR_NBTE_acceptor: CCTE's 5alpha-reductase NanoBRET Target Engagement Assay - Autofluorescence Screen, Deisenroth Lab (AID 2284321; active = hit-call score of the fitted dose curve at least 0.9, where 1 is the maximum; inactive = score below 0.9;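 note: compound fluorescence in the acceptor channel under 460 nm excitation flags autofluorescence artifacts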); details: actives raise or lower the signal
Procedure, shortened: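 Acceptor fluorescence intensity was read as an artifact-detection endpoint. Test chemicals at an assumed nominal 100 uM were excited at 460 nm across three independent runs. Activity was fitted bidirectionally against DMSO.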

SRD5A2 (gene 6716) = experiment: CCTE_Deisenroth_5AR_NBTE_ratio: CCTE's 5alpha-reductase NanoBRET Target Engagement Assay - Ratio, Deisenroth Lab (AID 2284322; active = hit-call score of the fitted dose curve at least 0.9, where 1 is the maximum; inactive = score below 0.9); details: actives raise or lower the signal
Procedure, shortened: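 SRD5A2-NanoLuc HEK293T; cmpd 10 nM-29.9 uM, 3 h preinc + testosterone tracer 2 h; NanoBRET ratio 650/460; bidirectional fit vs DMSO.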

[15] = CCTE_Deisenroth_H295R-HTRF_384WELL_ESTRADIOL: CCTE's H295R-HTRF Assay Evaluation of Estradiol Concentration, Deisenroth Lab (AID 2284361; active = hit-call score of the fitted dose curve at least 0.9, where 1 is the maximum; inactive = score below 0.9); details: actives raise or lower the signal
Procedure, shortened: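 Estradiol secreted into medium by H295R adrenocortical cells, quantified by HTRF after 48 h dosing over a nine-point 0.001 - 100 uM final range; gain or loss versus DMSO. Parallel ATP-luminescence viability readout; n=5 experiments.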

[16] = CCTE_Deisenroth_H295R-HTRF_384WELL_TESTOSTERONE: CCTE's H295R-HTRF Assay Evaluation of Testosterone Concentration, Deisenroth Lab (AID 2284373; active = hit-call score of the fitted dose curve at least 0.9, where 1 is the maximum; inactive = score below 0.9); details: actives raise or lower the signal
Procedure, shortened: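 Secreted testosterone was quantified by HTRF immunoassay of medium from human adrenocortical H295R cells after 48 h chemical exposure at 0.001–100 uM final. Gain or loss was fitted against DMSO. ATP-based viability was read on matched wells, five experimental replicates.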

[17] = CCTE_Deisenroth_H295R-HTRF_384WELL_CTOX: Cytotoxicity Assessment in CCTE's H295R-HTRF Assay, Deisenroth Lab (AID 2284380)
Procedure, shortened: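 Luminescent ATP viability readout (CellTiter-Glo 2.0), multiplexed on plates used for hormone sampling, after 48 h chemical exposure. Human H295R cells; final concentrations 0.001–100 uM in nine steps, technical triplicates, five experiments; DMSO baseline.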

Measured: AC50

COCc1cnc(C2=NC(C)(C(C)C)C(=O)N2)c(C(=O)O)c1 (stereo unspecified)
inactive: [1] | [2] | [3] | [4] | [5]

CO/N=C(/C1=NOCCO1)c1ccccc1Oc1ncnc(Oc2ccccc2Cl)c1F
active: [8] 9.92 µM | [9] 39.4 µM | [10] 24.4 µM
inactive: [6] | [7]

CCNC(=O)NC(=O)C(C#N)=NOC
inactive: [6] | [7] | [8] | [11] | [9] | [10]

N#CN=C1SCCN1Cc1ccc(Cl)nc1
inactive: [6] | [7] | [8] | [11] | [9] | [10]

CCCCOCN(C(=O)CCl)c1c(CC)cccc1CC
active: SERPINA7 (gene 6906) 19.1 µM

CCN(CC)C(=O)C(C)Oc1cccc2ccccc12 (stereo unspecified)
inactive: IYD (gene 389434)

CCOC(=O)C(C)OC(=O)c1cc(Oc2ccc(C(F)(F)F)cc2Cl)ccc1[N+](=O)[O-] (stereo unspecified)
inactive: SERPINA7 (gene 6906)

CCC(C)n1c(=O)[nH]c(C)c(Br)c1=O (stereo unspecified)
inactive: IYD (gene 389434)

CS(=O)(=O)c1cc(C(F)(F)F)ccc1C(=O)c1cnoc1C1CC1
inactive: [6] | [7] | [8] | [11] | [9] | [10]

OC(c1ccc(Cl)cc1)(c1ccc(Cl)cc1)C(Cl)(Cl)Cl
active: IYD (gene 389434) 100 µM | SERPINA7 (gene 6906) 5.3 µM

O=C(Nc1ccccc1-c1ccc(Cl)cc1)c1cccnc1Cl
inactive: [6] | [7] | [8] | [11] | [9] | [10]
active: [8] 23.7 µM | [9] 50 µM | [10] 38.3 µM

CNC(=O)Oc1cccc2ccccc12
inactive: [6] | [7] | [8] | [12] | [11] | [9] | [10]

CC(C)Oc1cccc(NC(=O)c2ccccc2C(F)(F)F)c1
inactive: IYD (gene 389434)
active: SERPINA7 (gene 6906) 50 µM

Cc1ccc(N=CN(C)C=Nc2ccc(C)cc2C)c(C)c1
inactive: [13] | [14] | SRD5A2 (gene 6716)

CC(C)(C)C(=O)C(Oc1ccc(Cl)cc1)n1cncn1 (stereo unspecified)
inactive: [6] | [7] | [8] | [11] | [9] | [10] | [15] | [17]
active: [16] 8.94 µM

CC(C)NC(=O)N1CC(=O)N(c2cc(Cl)cc(Cl)c2)C1=O
inactive: IYD (gene 389434)

COC(=O)N(C(=O)N1CO[C@@]2(C(=O)OC)Cc3cc(Cl)ccc3C2=N1)c1ccc(OC(F)(F)F)cc1
inactive: [6] | [7] | [8] | [11] | [9] | [10]

Cn1c(-c2ccccc2)cc(-c2ccccc2)[n+]1C
inactive: SERPINA7 (gene 6906)

CCCN(CC)CC1COC2(CCC(C(C)(C)C)CC2)O1 (stereo unspecified)
inactive: SERPINA7 (gene 6906)

CCSC(=O)N1CCCCCC1
inactive: [6] | [7] | [8] | [11] | [9] | [10] | [15] | [16] | [17]

O=C1C2CC=CCC2C(=O)N1SC(Cl)(Cl)Cl (stereo unspecified)
inactive: [13] | [14] | SRD5A2 (gene 6716) | [12]

CN/C(=N\[N+](=O)[O-])NCc1cnc(Cl)s1
inactive: [6] | [7] | [8] | [11] | [9] | [10]

COP(=S)(OC)SCn1nnc2ccccc2c1=O
inactive: [6] | [7] | [13] | [14] | SRD5A2 (gene 6716) | [11]
active: [8] 21.9 µM | [9] 24.4 µM | [10] 24.4 µM

CS(=O)(=O)c1ccc(C(=O)C2C(=O)CCCC2=O)c([N+](=O)[O-])c1
inactive: [6] | [7] | [8] | [10]

C=C(C)CN(CC)c1c([N+](=O)[O-])cc(C(F)(F)F)cc1[N+](=O)[O-]
active: [8] 22.1 µM | [9] 31.1 µM | [10] 26.5 µM | SERPINA7 (gene 6906) 8.89 µM
inactive: [6] | [7] | [11]

CC1(C)C(C=C(Cl)Cl)C1C(=O)OC(C#N)c1cccc(Oc2ccccc2)c1 (stereo unspecified)
inactive: [6] | [7] | [8] | [11] | [9]

CCCCC(O)(Cn1cncn1)c1ccc(Cl)cc1Cl (stereo unspecified)
active: SERPINA7 (gene 6906) 11.3 µM

CCCCC(C#N)(Cn1cncn1)c1ccc(Cl)cc1 (stereo unspecified)
inactive: [12] | [15] | [16] | [17]

CCOP(=O)(OCC)Oc1nc(Cl)c(Cl)cc1Cl
inactive: [6] | [7] | [11]
active: SERPINA7 (gene 6906) 14.9 µM

CC1(C)CCC(=Cc2ccc(Cl)cc2)C1(O)Cn1cncn1 (stereo unspecified)
inactive: [13] | [14] | SRD5A2 (gene 6716)
active: SERPINA7 (gene 6906) 36.4 µM

Cc1c(COC(=O)[C@@H]2[C@H](/C=C(\Cl)C(F)(F)F)C2(C)C)cccc1-c1ccccc1
active: [8] 10.8 µM | [9] 12.8 µM | [10] 10.6 µM
inactive: [6] | [7] | [11]
